Test results reported in PubChem BioAssay (Tox21).
“And” between values parts separate entries of the source, which are not always exact repeats. Identical values can stand only once. Inconclusive results are not listed. Where a call stands in place of a potency, no number is given. The source holds several records for some structures; these can differ, active in one and inactive in another. The source made the active and inactive calls. The call rests on the fitted dose curve; in most records, active means well fitted cell-killing curve with a large enough effect in the repeat runs; inconclusive means weak or mixed curves, or effect the other way; inactive means flat fitted curve, though single readings scatter.

Assay: qHTS assay to identify small molecule agonists of the estrogen receptor beta (ER-beta) signaling pathway - cell viability counter screen (AID 1259380); further: nearly all actives have a fitted effect of over 30% in size
Settings: ER-beta-bla HEK293T viability, CellTiter-Glo luminescence, 16 h; series mostly up to 92.4 µM; activity change, negative = cytotoxicity: at the top concentration
Excerpt: National Center for Advancing Translational Sciences [NCATS]
NIH Chemical Genomics Center [NCGC]
U.S. Environmental Protection Agency [EPA]
National Institutes of Environmental Health Sciences [NIEHS]
National Toxicology Program [NTP]
U.S. Food and Drug Administration [FDA]
Estrogen receptor (ER), a nuclear hormone receptor, plays an important role in development, metabolic homeostasis and reproduction. Two subtypes of ER, ER-alpha and ER-beta, have similar expression patterns with some uniqueness in both types. Endocrine disrupting chemicals (EDCs) and their interactions with steroid hormone receptors like ER causes disruption of normal endocrine function. To identify the compounds that activate ER signaling, an ER beta-UAS-bla GripTite cell line (Life Technologies, Madison, WI, USA) containing a beta-lactamase reporter gene under the control of an UAS response element was used to screen Tox21 10K compound library. The cytotoxicity of the Tox21 compound library against the ER-beta-bla cell line was tested in parallel by measuring the cell viability using CellTiter-Glo assay in the same wells.
Tox21 Assay Protocol Summary:
ER-beta-UAS-bla HEK293T cells were dispensed at 2,000 cells/5 uL of assay medium containing 2% charcoal stripped FBS per well into black wall/clear-bottom 1536-well plates using a Multidrop Combi (ThermoFisher Scientific, Waltham, MA) dispenser. After the assay plates were incubated at a 37C and 5% CO2 for 6 hr, 23 nL of compounds dissolved in DMSO, positive controls or DMSO only was transferred to the assay plate by a Pintool station (Kalypsys, San Diego, CA). The plates were incubated at 37C and 5% CO2 for 16 hr. Then 1 uL of LiveBLAzerTM B/G FRET substrate was added using a BioRAPTR FRD (Flying Reagent Dispenser, Aurora Discovery, San Diego, CA) and then the plates were incubated at room temperature for 2 hours, and fluorescence intensity was measured by an Envision plate reader (PerkinElmer, Shelton, CT). For cell viability readout that measures cytotoxicity, 4 uL/well of CellTiter-Glo reagent was added into the assay plates using a FRD. After 30 min incubation at room temperature, the luminescence intensity in the plates was measured using a ViewLux (PerkinElmer) plate reader.
Potency means the concentration at half of the fitted maximal effect.

Row | SMILES | Potency | activity change, negative = cytotoxicity
1 | COC(=O)/C=C\C(=O)OC | inactive | –
2 | CCCCCC(C)=O | inactive | –
3 | CCCOCC(C)O (stereo not given) | inactive | –
4 | O=C(O)Cc1c[nH]c2ccccc12 | inactive | –
5 | C=C1C[C@]23C[C@@]1(O)CC[C@H]2[C@@]12C=C[C@H](O)[C@@](C)(C(=O)O1)[C@H]2[C@@H]3C(=O)O | inactive | –
6 | N[C@@H](Cc1cc(I)c(Oc2ccc(O)c(I)c2)c(I)c1)C(=O)O | inactive | –
7 | CCN(CC)CCNC(=O)c1ccc(N)cc1 | inactive | –
8 | CC(CN1c2ccccc2Sc2ccccc21)N(C)C (stereo not given) | 49.1 µM (active) and 24.3 µM (active) and 23.7 µM (active) | –
9 | CC(C)=CCC/C(C)=C/C=O | inactive | –
10 | CC(C=O)Cc1ccc(C(C)(C)C)cc1 (stereo not given) | – | -2.78% (inactive)
11 | CCOC(=O)CC(=O)OCC | inactive | –
12 | CCCN(CCC)C(=O)SCC | – | 2.27% (inactive)
13 | CC1(C)[C@@H](O[C@H]2O[C@H](C(=O)O)[C@@H](O)[C@H](O)[C@H]2O[C@@H]2O[C@H](C(=O)O)[C@@H](O)[C@H](O)[C@H]2O)CC[C@]2(C)[C@H]3C(=O)C=C4[C@@H]5C[C@@](C)(C(=O)O)CC[C@]5(C)CC[C@@]4(C)[C@]3(C)CC[C@@H]12 | inactive | –
14 | Cc1ccc(Cl)cc1 | inactive | –
15 | CC(=O)OC(C)(C)C1CC=C(C)CC1 (stereo not given) | inactive | –
16 | CCc1cccc(CC)c1N | inactive | –
17 | O=Cc1ccc(CO)o1 | inactive | –
18 | OB(O)O | inactive | –
19 | CC(=O)OCc1ccc2c(c1)OCO2 | inactive | –
20 | c1cnc2c(c1)ccc1cccnc12 | 2.43 µM (active) | –

Row | SMILES | Potency | activity change, negative = cytotoxicity
21 | CCOC(=O)c1ccc(O)cc1 | – | 5.47% [at 42.5 µM] (inactive)
22 | COc1ccc([C@@H]2CC(=O)c3c(O)cc(O[C@@H]4O[C@H](CO[C@@H]5O[C@@H](C)[C@H](O)[C@@H](O)[C@H]5O)[C@@H](O)[C@H](O)[C@H]4O)cc3O2)cc1OC | inactive | –
23 | NCCNCCNCCN | – | 0.402% (inactive)
24 | COc1ccc(N)c(OC)c1 | inactive and 54.5 µM (active) | –
25 | CCc1cccc(O)c1 | inactive | –
26 | Cc1ccccc1C=O | inactive | –
27 | C=C(CC(=O)O)C(=O)O | inactive | –
28 | Cc1ncc(CO)c(CO)c1O | inactive | –
29 | CCCCCCCCO | inactive | –
30 | CC(=O)c1nccs1 | inactive | –
31 | Cc1ccccc1Cl | inactive | –
32 | COCN(COC)c1nc(N(COC)COC)nc(N(COC)COC)n1 | inactive | –
33 | OCc1ccc(Cl)cc1Cl | inactive | –
34 | Cc1ccncc1 | inactive | –
35 | C[n+]1ccn(CCO)c1 | inactive | –
36 | OCCOCCOCCOCCOCCO | inactive | –
37 | Cc1ccc(C(C)C)cc1 | inactive | –
38 | Brc1ccc(Oc2ccc(Br)cc2)cc1 | inactive | –
39 | CCCCCNCCCCC | inactive | –
40 | NC(=O)c1ncn([C@@H]2O[C@H](CO)[C@@H](O)[C@H]2O)n1 | – | -4.41% [at 42.5 µM] (inactive)
